Screening results: PubChem, National Center for Advancing Translational Sciences (NCATS)
PMP22 txn prim: modulators of PMP22 gene transcription in S16 Schwann cells | S16 Pmp22-F2sN Schwann cells, FLuc/NLuc coincidence luminescence, 24 h | Potency, µM (titrated, usually from 57.5 µM), for the others: top-dose activity change, negative = inhibition, actives largely listed as inhibitors | hit rate 2% among 43,000 | AID 1508649; active = clear falling dose curves in both reporters; inconclusive = both reporters move, but less clearly or upward; inactive = either reporter flat; the % is the NLuc reporter signal
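Luminescent read-out of sequential FLuc and NLuc signals from a reporter embedded in the Pmp22 3' UTR of S16 Schwann cells, taken after 24 h compound exposure at 37C; compounds reducing both signals score as inhibitors of expression.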
p53null 39C kill: selectivity test: cytotoxicity in p53 null cells, nonpermissive temperature. Potency, µM (series often up to 46.1 µM), for the others: at the top dose activity, negative = cell killing, hits mostly cytotoxic. H1299 p53-null (neo) cells, 39C, ATPlite viability, 24 h. hit rate 0.97% among 55,000;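 also: 0% = DMSO only and -100% = full killing by 100 µM tamoxifen; nearly all actives have a fitted effect of over 50% in size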
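Cells seeded at 600/well, 37C overnight. Compound added (up to 46 uM), plates shifted to 39C for 24 hr. ATPlite added, luminescence read after 20 min at room temperature.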
p53null 32C kill: selectivity test: cytotoxicity in p53 null cells, permissive temperature | H1299-neo p53 null cells, ATP luminescence, 24 h, 32C | Potency, µM (top dose mostly 46.1 µM), inactives show at the highest dose activity change, negative = cytotoxicity, hits mostly cytotoxic | hit rate 0.62% among 55,000;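 also: 0% = DMSO only and -100% = full killing by 100 µM tamoxifen; nearly all actives have a fitted effect of over 55% in size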
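H1299-neo, 600 cells/well; overnight 37C; cpd up to 46 uM, 24 h at 32C; ATPlite luminescence after 20 min RT; normalized to DMSO (0%) and tamoxifen 100 uM (100% kill); Hill-fit AC50.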
S16 viability: toxic to S16 Pmp22-F2sN Schwann cells; Potency, µM (highest dose often 57.5 µM), for inactives: top-dose activity change, negative = cytotoxicity, usual class: cytotoxic; AID 1508642; hit rate 0.48% among 43,000; S16 Pmp22-F2sN Schwann cells (luciferase reporters placed in the Pmp22 gene) viability, CellTiter-Glo, 24 h; also: nearly all actives have a fitted effect of over 65% in size
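Rat S16 Schwann reporter line, 24 h treatment with library compounds delivered at 23 nL per well. Cell viability by CellTiter-Glo luminescence.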
mTORC1 inh: inhibitors of mTORC1 signaling in Tsc2-/- p53-/- MEF cells | hit rate 0.78% among 44,000 | AID 493208 | Potency, µM (highest dose often 38.3 µM), inactives show at the highest dose activity change, negative = inhibition, hits mostly inhibitors | Tsc2-/- p53-/- MEF, phospho-rpS6 immunofluorescence/PI, 24 h;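 also: plate controls were DMSO for no effect and rapamycin for full effect; nearly all actives have a fitted effect of over 50% in size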
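Tsc2-/-, p53-/- mouse embryonic fibroblasts (empty-vector line) exposed to compound 24 hrs at 37 C, fixed, immunostained for phospho-rpS6 and counterstained with propidium iodide. Acumen laser scanning gives % positive cells from Alexa 488/PI ratio, thresholded using 7.5 nM rapamycin; PI count gives viability.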
Numbers without * were called inactive; ? = inconclusive; nt = no result given. A selection: hits, their analogues and other compounds. The true share with any hit is near 3.2%. Unless noted, calls follow the shape of the dose curve; as a rule, active = well fitted curve in the direction sought with a large enough effect; inconclusive = small, poorly fitted or top-dose-only effect, or another doubt; inactive = no such curve, though single readings can be large; an effect the other way counts as inactive or inconclusive. Unless noted, % is scaled to controls: 0 for no effect and ±100 for the full control effect; potency is read from the fitted curve at half-maximal effect.

SMILES | PMP22 txn prim | p53null 39C kill | p53null 32C kill | S16 viability | mTORC1 inh
CC(=O)c1ccc(N2CCN(C(=O)CCS(=O)(=O)c3ccc4c(c3)oc(=O)n4C)CC2)cc1 | 9.7% | -16.1% | -2.8% | ? | -1.2%
O=C(Nc1cc(Cl)cc(Cl)c1)c1ccc(F)c(S(=O)(=O)NC2CCCCC2)c1 | ? | 20µM* | ? | -10.1% | ?
O=C(Cn1c(=O)oc2cc(S(=O)(=O)NCc3ccccc3)ccc21)NCc1ccc(F)cc1 | -94.5% | 3.1% | ? | -1.1% | -8.9%
COc1ccc(/C=C(\C#N)c2nc(-c3cc4c(ccc5ccccc54)oc3=O)cs2)cc1O | 8.91µM* | 6.2% | -3.7% | ? | 3.5%
O=C(Nc1ccc(Cl)cc1C(F)(F)F)c1cc(S(=O)(=O)NCc2ccccc2)ccc1F | 6.2% | ? | 5.1% | -8.7% | 6.5%
CCOc1ccc(-n2c(SCC(N)=O)nc3c(oc4ccccc43)c2=O)cc1 | 7.3% | -9.6% | 5.3% | ? | 1.0%
COc1cccc2sc(NC(=O)c3ccc4c(c3)OCCO4)nc12 | ? | 7.94µM* | 7.94µM* | 2.8% | 10.0%
COc1ccc(NC(=O)Cn2c(SCc3ccc(C)cc3)nc3cccnc32)cc1OC | ? | 5.01µM* | 3.55µM* | -18.3% | -19.5%
CCc1ccc(-n2nc(CO)c(C(=O)NCC(c3ccccc3)c3ccccc3)n2)cc1 | -27.0% | -13.6% | -0.2% | 1.1% | 1.6%
CNC(=O)c1cc2c(s1)CCCCCC2 | nt | -9.0% | -17.9% | nt | nt
CCCCN(CC)Cc1ccc(CNS(=O)(=O)c2cc3c(cc2Cl)NC(=O)CO3)o1 | -20.0% | 20.8% | -6.6% | 10.8% | -14.6%
COc1ccc(NC(=O)c2oc3ccc4c(c3c2C)C(=O)CC(C)(C)O4)cc1OC | ? | 3.16µM* | 12.6µM* | 5.8% | 1.0%
COc1cc(CNCCSc2nnnn2C)cc(Cl)c1OCc1ccccc1 | ? | -12.4% | 7.6% | ? | ?
CCOc1ccc(S(=O)(=O)N(C(C)=O)c2ccc3oc(C)c(C(=O)OC)c3c2)cc1 | 5.38µM* | ? | 34.9% | ? | 6.56µM*
COc1ccc(OC)c(CCNC(=O)c2cc3c(-c4ccccc4F)nn(C)c3s2)c1 | ? | 10.9% | 20.5% | -28.2% | 0.7%
CNC(=O)c1cc2c(n(-c3ccc(C)cc3)c1=O)CC(C)(C)CC2=O | -6.7% | 2.2% | 5.2% | 11.5% | -4.0%
Cc1cc(S(=O)(=O)NCC(c2ccco2)S(=O)(=O)c2ccccc2)ccc1F (stereo unspecified) | -26.6% | 23.7% | -0.2% | ? | -4.3%
COc1ccc(Nc2nc(Nc3ccc(OC)cc3OC)nc(N3CCOCC3)n2)c(OC)c1 | -14.4% | 3.8% | -0.2% | -27.1% | 1.47µM*
COCCCNC(=O)c1ccc(Cn2c(SCc3ccc(F)cc3)nc3cccnc32)cc1 | -10.0% | 12.6µM* | 10µM* | -24.5% | -6.5%
O=C(NC1CCCCC1)c1ccc(S(=O)(=O)N2CCCC2)cc1 | nt | -5.4% | -1.1% | nt | nt
O=S(=O)(Nc1cccc(-c2ccc(N3CCCCC3)nn2)c1)c1cccs1 | nt | 10µM* | 15.8µM* | nt | 0.8%
COC(=O)c1c(C)oc2ccc(N(C(=O)Oc3ccccc3)S(=O)(=O)c3ccc(C(C)(C)C)cc3)cc12 | 6.58µM* | 30.7% | 15.4% | -20.6% | 4.8%
CCS(=O)(=O)c1ncc(Cl)c(C(=O)N2CCN(c3cccc(Cl)c3)CC2)n1 | ? | 3.16µM* | ? | 4.47µM* | 2.61µM*
COc1ccc(NC(=O)CSc2nc3ccccc3nc2N2CCOCC2)c(OC)c1 | -7.3% | ? | 10.0% | -3.0% | 12.3%
O=S(=O)(Nc1cccc(-c2ccc(N3CCCCC3)nn2)c1)c1ccc(Cl)s1 | nt | 10µM* | 15.8µM* | nt | 1.7%
CC(C)c1ccc(S(=O)(=O)/N=C2/C=C(Sc3ncn[nH]3)C(=O)c3ccccc32)cc1 | nt | nt | 6.31µM* | nt | nt
